SMN2 splice enh: increases expression of the SMN2 splice variant; HEK293 SMN2-luciferase splicing reporter, luminescence, 30-36 h; Potency, µM (series often up to 46.1 µM), for inactives: at the highest dose activity change, positive = activation, hits mostly activators; 210,000 compounds, 2.8% hits; also: % of control where 0% means no effect; nearly all actives have a fitted effect of over 55% in size
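HEK293 cells carry an SMN2 minigene-luciferase reporter in which exon 7 inclusion puts luciferase in frame. Cells were seeded at 2000 cells/well, attached for 10-12 hours, then exposed to compounds for 30-36 hours at 37C before ONE-Glo luminescence.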
Luc counter: Kinase-Glo luciferase inhibition (counter-screen) | Q27757 | 200,000 compounds, 0.28% hits | AID 1379 | Kinase-Glo luciferase, ATP luminescence, 8 min | Potency, µM (highest dose often 38.3 µM), for the others: at the top dose activity change, negative = inhibition, most hits filed as inhibitors; also: % is scaled to controls: 0 for no effect and ±100 for the full control effect; nearly all actives have a fitted effect of over 60% in size
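Light output from Kinase-Glo luciferase with luciferin and 10 uM ATP in 50 mM imidazole pH 7.2, KCl, MgCl2, Tween 20, BSA; compound pin-delivered, 8-min ambient incubation, then luminescence read.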
NPC1 promoter act: activates the NPC1 promoter. Huh7 NPC1 promoter luciferase reporter, 24 h. Potency, µM (top dose mostly 9.22 µM), without a hit: at the top dose activation, most hits filed as activators. 320,000 compounds, 2.4% hits; also: % of control where 0% means no effect; nearly all actives have a fitted effect of over 60% in size
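Readout is luciferase luminescence, reflecting NPC1 promoter activation in stably transfected Huh7 cells after 24 h compound exposure at 37 °C in reduced-serum medium with 10% FBS.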
Rab9 prom act: activates the Rab9 promoter; 320,000 compounds, 2.8% hits; Potency, µM (top dose mostly 9.22 µM), without a hit: at the top dose activation, negative = inhibition, actives largely listed as activators; Huh7 Rab9 promoter-luciferase reporter, luminescence, 24 h; also: % of control where 0% means no effect; nearly all actives have a fitted effect of over 60% in size
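Cells were plated at 1500 per well in reduced-serum medium with 10% FBS and left 2 h. Compound in DMSO was then added for 24 h at 37 °C. Reporter signal was read by luminescence after 10 min with luciferase detection reagent.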
FLuc counter: firefly luciferase modulation, counter-screen for miR-21 project; purified FLuc, Km substrates, luminescence inhibition; Potency, µM (series often up to 57.5 µM), without a hit: top-dose activity change, negative = inhibition, usual class: inhibitors; 360,000 compounds, 6.9% hits; AID 588342;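 also: plate controls were vehicle for no effect and reference inhibitor for full effect; nearly all actives have a fitted effect of over 55% in size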
Target sequence (P08659 whole entry, looked up): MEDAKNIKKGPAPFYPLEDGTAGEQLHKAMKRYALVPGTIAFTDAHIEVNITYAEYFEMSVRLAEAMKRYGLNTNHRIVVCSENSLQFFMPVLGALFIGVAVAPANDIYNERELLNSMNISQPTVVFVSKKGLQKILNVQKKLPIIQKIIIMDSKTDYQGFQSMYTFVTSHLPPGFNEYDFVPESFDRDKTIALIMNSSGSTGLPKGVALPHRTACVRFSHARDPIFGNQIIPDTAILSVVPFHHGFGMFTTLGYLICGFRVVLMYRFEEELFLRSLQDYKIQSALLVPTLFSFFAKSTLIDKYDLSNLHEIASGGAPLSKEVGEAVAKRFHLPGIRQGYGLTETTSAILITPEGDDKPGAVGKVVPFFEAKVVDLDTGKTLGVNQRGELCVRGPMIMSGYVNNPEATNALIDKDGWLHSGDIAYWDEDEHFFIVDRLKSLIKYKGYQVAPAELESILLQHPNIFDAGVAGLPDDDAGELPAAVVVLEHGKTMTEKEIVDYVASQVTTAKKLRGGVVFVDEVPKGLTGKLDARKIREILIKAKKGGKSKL
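Purified P. pyralis luciferase, 10 nM final, with Km-level 10 uM D-luciferin and 10 uM ATP in 50 mM Tris acetate pH 7.5, 10 mM Mg acetate, 0.01% Tween-20, 0.05% BSA; 6-point qHTS titration about 60 µM downward; luminescence read.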
ELG1 genotox: induces genotoxicity in HEK293T cells with luciferase-tagged ELG1; HEK293T ELG1-luciferase reporter, luminescence, 16 h; Potency, µM (series often up to 46 µM), for inactives: top-dose activity change, positive = activation, actives largely listed as activators; 330,000 compounds, 1.3% hits; also: % of control where 0% means no effect; nearly all actives have a fitted effect of over 60% in size
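Screening used a luciferase reporter fused to human ELG1 in HEK293T cells. Luminescence was read on a CCD plate imager after 16 hr exposure and 30 min ONE-Glo incubation.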
An asterisk follows results filed as active; ? = inconclusive; nt = not tested or not shown; ! = not confirmed by another sample; [ ] = remark or other dose. Hits are enriched below; roughly 7.3% of the tested compounds scored in any of these assays. Calls follow the shape of the dose curve; as a rule, active = well fitted curve in the direction sought with a large enough effect; inconclusive = small, poorly fitted or top-dose-only effect, or another doubt; inactive = no such curve, though single readings can be large; an effect the other way counts as inactive or inconclusive. Potency is read from the fitted curve at half-maximal effect.

SMILES	SMN2 splice enh	Luc counter	NPC1 promoter act	Rab9 prom act	FLuc counter	ELG1 genotox
Fc1ccc(OCc2cc(-c3ccccc3)no2)cc1	nt	nt	2.8µM*	3.2µM*	5.4µM*	21µM*
O=C(Nc1cccc(NC(=O)c2cccs2)c1)c1ccc(F)cc1	nt	nt	0%	-4%[1.84 µM]	21µM*	-5%
COC(=O)Cc1ccc(NC(=S)N2CCN(C)CC2)cc1	?	-2%	10%	21%	5.4µM*	11%
C(=N\NCc1ccccc1)/c1ccc2nccnc2c1	nt	nt	3.5µM*	2.5µM*	12µM*	?
CCN1CCN(C(=O)C2(NC(=O)Nc3ccccc3Cl)CCCCC2)CC1	-19%	-1%	-6%	-2%	6%	5%
COc1ccc(CCN(C)CCC(=O)Nc2cc(C)ccc2C)cc1OC	-7%	-1%	1%	-2%	13µM*	-1%
COc1cc(NC2c3ccccc3C(=O)N2c2cc(C)ccn2)cc(OC)c1OC (centres undefined)	-3%	-4%	0%	9%	-3%	?
Cc1ccc(/C=C/C(=O)Nc2cccc3cccnc23)o1	7%	-3%	-2%	7%	17µM*	1%
COc1ccc(-c2nc(CN3CCN(Cc4cccc(F)c4)CC3)c(C)o2)cc1	nt	nt	-3%	-3%	-3%	-4%
Cc1cccc(NC(=O)c2n[nH]c([N+](=O)[O-])c2Br)c1C	10µM*	1%	0.79µM*	1µM*	3.8µM*	?
O=C(Nc1cccc(-c2nc3cc(Cl)ccc3o2)c1)c1cc([N+](=O)[O-])ccc1N1CCOCC1	-3%	nt	nt	nt	-15%	nt
CN=C1S/C(=C\c2ccc(O)c(Br)c2)C(=O)N1C	nt	nt	-12%	-5%[1.84 µM]	15µM*	17%
Cc1nnc(SCc2c(Cl)cccc2[N+](=O)[O-])s1	-5%	-3%	-1%	-5%	-2%	2%
Cc1cccc(OCC(=O)OCC(=O)Nc2sccc2C(N)=O)c1	nt	nt	nt	nt	nt	0%
CCOC(=O)c1sc(=NC(=O)c2c(F)cccc2F)n(C)c1C	nt	nt	23%	?	-22%	?
FC(c1nc2ccccc2[nH]1)C(F)(F)F (centres undefined)	nt	-5%	-2%	-6%	-2%	1%
Cc1nnc2nc(-c3ccccc3)nc(-c3ccccc3)n12	nt	nt	-1%	9%	-7%	-5%
O=C1C(C=NCc2ccccn2)=C(O)c2ccccc21	5.6µM*	-5%	2.2µM*	4µM*	12µM*	?
CCc1ccc2nc(NC(=O)c3cc(C)on3)sc2c1	?	-9%	-5%	?	6µM*	14%
COc1ccc(/C=C/C(=O)c2ccoc2)cc1	-15%	-7%	20%	23%	4.3µM*	6%
COc1cc(OC)cc(-c2nc3cc(C)ccc3o2)c1	7.1µM*	?	8%	27%	11µM*	16µM*
COc1cc(NC(=S)NC(=O)c2ccco2)ccc1NC(=O)C(C)C	18%	-3%	8%	21%	?	9%
COc1ccccc1CCNC(=O)c1ccc(Br)s1	nt	nt	-3%	0%	13µM*	12%
Cc1cc(C)c2nc(C)cc(Nc3ccc(C(=O)N4CCOCC4)cc3)c2c1	nt	nt	-1%	-4%	1%	0%
Cc1ccc(C(C(=O)NC2CCCC2)N(Cc2ccc3c(c2)OCO3)C(=O)Cc2cccs2)cc1 (centres undefined)	-10%	-1%	-4%	-3%	0%	3%
SMILES	SMN2 splice enh	Luc counter	NPC1 promoter act	Rab9 prom act	FLuc counter	ELG1 genotox
CN1CCN(c2ccc(NC(=O)c3ccc(-c4cccc([N+](=O)[O-])c4)o3)cc2)CC1	-5%	5%	12%	8%	15µM*	3%
Cc1nc(C(C)NC(=O)CCc2nnc(CCCc3ccccc3)o2)c(C)s1 (centres undefined)	16µM*	-4%	?	2.8µM*	15µM*	?
COc1ccc(CNC(=O)Cc2c(C)c3ccc(O)cc3oc2=O)cc1	-1%	nt	nt	nt	7.6µM*	nt
CCOC(=O)N/N=C/C(Cl)=C/c1ccccc1	?	-2%	?	?	17µM*	?
COc1ccc(-c2cc(C)no2)cc1S(=O)(=O)NCCCN1CCN(c2ccccc2)CC1	nt	nt	-3%	-20%	4%	-8%
CCOC(=O)C(CCCCC(NC(C)=O)(C(=O)OCC)C(=O)OCC)(NC(C)=O)C(=O)OCC	nt	nt	-3%	-3%	-1%	-8%
O=C(c1ccccc1)n1ccc(-c2cccs2)n1	nt	nt	12%	-1%	6µM*	0%
Cc1cc(C)cc(N=Cc2c(O)c3ccccc3oc2=O)c1	-9%	0%	-7%	3%	-11%	4%
COc1ccc(Cc2nc3ccc(C(=O)NCCCN4CCN(C)CC4)cc3o2)cc1	nt	nt	nt	nt	0%	nt
O=C(Nc1cccc(NC(=O)c2cccs2)c1)c1ccc(Br)o1	nt	nt	-1%	4%	24µM*	-1%
Cc1ccc(NC(=O)c2ccc(Cl)nc2)cc1	?	0%	1%	?	?	28%
Nc1nnc(CC(=O)N2CCCCC2)s1	?	-9%	-1%	-4%	5%	4%
Cn1nnc(NC(=O)c2cccc(OCc3ccccc3)c2)n1	?	-2%	11%	6%	-14%	-3%
CCCCC1CCC(C(=O)OCC(=O)N(CCOC)c2c(N)n(Cc3ccccc3)c(=O)[nH]c2=O)CC1 (centres undefined)	nt	nt	-7%	1%	9%	3%
COc1ccc(N=CC2=C(O)CC(C)(C)CC2=O)cc1	-12%	-7%	-2%	11%	19µM*	?
Cc1cccc(NC(=O)c2ccc3c(Cl)c4c(nc3c2)CCCC4)n1	3.2µM*	-21%	1.1µM*	0.56µM*	0.67µM*	2.9µM*
O=C(Nc1cccc(NC(=O)c2ccc(Cl)cc2Cl)c1)c1cccnc1	nt	nt	-5%	-5%	13µM*	-9%
Nc1ccc2c(c1)C(=O)c1ccccc1C2=O	16µM*	nt	?	4µM*	13µM*	?
Cn1nc(-c2ccccc2F)c2cc(C(=O)Nc3ccc4c(c3)OCCO4)sc21	29%	-5%	-3%	10%	9.5µM*	11%
COc1cccc(C(=O)NCCc2csc(-c3ccc(Cl)cc3)n2)c1	nt	nt	nt	nt	21µM*	nt
Cc1c(C(=O)O)c(O)cc2c1C(=O)c1c(O)c([C@H]3O[C@H](CO)[C@@H](O)[C@H](O)[C@H]3O)c(O)c(O)c1C2=O	-59%	13µM*!	nt	nt	nt	nt
